Results: PubChem BioAssay AID1745850 (National Center for Advancing Translational Sciences (NCATS), 2022)
The campaign covered roughly 2,100 compounds. About 260 (12%) were called active. Inconclusive results (about 58%) are left out. The call rests on the fitted dose curve; in most records, active means well fitted cell-killing curve with a large enough effect; inconclusive means small, poorly fitted or top-dose-only effect, or effect the other way; inactive means flat fitted curve, though single readings scatter. The list shows a part of the results. Entries that show only a call come without a potency.

assay: Viability Counterscreen for Confirmatory qHTS for Inhibitors of ATXN expression; conditions: HEK-293 ATXN2-luc cells viability, CellTiter-Fluor, 24 h; further: nearly all actives have a fitted effect of over 50% in size
Procedure, shortened: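 Luminescence read-out (SteadyGlo, 5 min) followed a 30 min Gly-Phe-AFC (25 uM final) viability fluorescence read. ATXN2-luciferase reporter cells were exposed 24 h to a dilution series. Medium-only wells served as the 100% inhibition reference.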
Potency means the concentration at half of the fitted maximal effect.

Row | Compound | Potency
1 | O=C(NC(=S)N1CCN(c2ccc(F)cc2)CC1)c1cccs1 | inactive
2 | COc1cc(OC)cc(-c2cc3nc(C)c(CCC(=O)NCc4ccccc4)c(C)n3n2)c1 | inactive
3 | CC(=O)c1ccc(S(=O)(=O)N2CCN(CCOc3ccc(Br)cc3)CC2)cc1 | inactive
4 | Cc1cc(O)c(C(C)C)cc1N=Cc1ccc(N(C)C)cc1 | inactive
5 | O=C(CN1C(=O)c2ccccc2S1(=O)=O)N1CCc2ccccc21 | inactive
6 | COc1cccc2c1C(=N)c1c(O)c3c(c(O)c1C2=O)CC(O)(C(C)=O)CC3OC1CC(N)C(O)C(C)O1 (configuration not stated) | 4.47 µM (active)
7 | CCSc1nc2ccccc2n1C(=O)/C=C\c1ccc(OC)c(OC)c1 | 7.94 µM (active)
8 | NS(=O)(=O)c1ccc(CCNC(=O)c2cc(-c3ccccn3)nc3ccc(Br)cc23)cc1 | 35.5 µM (active)
9 | CC(SC(C)C(=O)NN=Cc1cccc(Cl)c1)C(=O)NN=Cc1cccc(Cl)c1 (configuration not stated) | inactive
10 | CC(=O)c1cccc(-c2ccnc3c2CC(C(=O)Nc2ccc(F)c(Cl)c2)O3)c1 (configuration not stated) | inactive
11 | Oc1c(C(c2ccccn2)N2CCC(Cc3ccccc3)CC2)cc(Cl)c2cccnc12 (configuration not stated) | 25.1 µM (active)
12 | NS(=O)(=O)c1ccc(N2N=C(c3ccc(Br)cc3)CC2c2ccc(F)cc2)cc1 (configuration not stated) | inactive
13 | O=C(NNC(=O)c1csc(-c2cnccc2C(F)(F)F)n1)c1ccc(C(F)(F)F)cc1 | inactive
14 | O=C(Nc1nc(NC(=O)c2ccco2)n(-c2ccccc2)n1)c1ccccc1 | 22.4 µM (active)
15 | O=C(NCc1ccccc1Cl)C1CCCN(C(=O)Nc2ccc(F)cc2)C1 (configuration not stated) | inactive
16 | NC(=O)c1c(NC(=O)c2ccc(S(=O)(=O)N3CCOCC3)cc2)sc2c1CCCCC2 | inactive
17 | Nc1ccc2c(c1)OC1(CCCC1)O2 | inactive
18 | COc1ccc(-c2cc(C3CCN(c4ccc(C(C)=O)cc4[N+](=O)[O-])CC3)[nH]n2)cc1 | 28.2 µM (active)
19 | Cc1c(N/N=C(\C#N)C(=O)c2ccccc2)c(=O)n(-c2ccccc2)n1C | 12.6 µM (active)
20 | CC(O)(c1ccccc1)c1nc(-c2ccncc2)cs1 (configuration not stated) | inactive
21 | CC(C)C[C@H](N)c1cn([C@@H](CCCCN)C(=O)N2CCNCC2)nn1 | inactive
22 | Cc1ccc2[nH]c(O)c(N=NC(=O)C3CC3c3ccccc3)c2c1Br (configuration not stated) | inactive
23 | O=C(/C=C/c1ccccc1)c1cc(Br)ccc(=O)c1O | 22.4 µM (active)

Row | Compound | Potency
24 | CN(C)CCNC(=O)c1ccc(Cl)c2cc3ccccc3nc12 | 10 µM (active)
25 | COC(=O)c1c(NC(=O)/C=C/C(=O)O)sc(C)c1-c1ccc(C(C)C)cc1 | 28.2 µM (active)
26 | O=C1CN(C(=O)c2c(F)cccc2F)C(c2ccc(F)cc2)c2cc(Br)ccc2N1 (configuration not stated) | inactive
27 | O=C(Nc1ccc(N2CCOCC2)c(Cl)c1)c1c(F)c(F)c(F)c(F)c1F | inactive
28 | O=C1C=C(Nc2ccccc2O)c2ccccc2C1=O | 20 µM (active)
29 | Cc1ccc(Cc2cnc(N3C(=N)SC(C)C3=O)s2)cc1 (configuration not stated) | inactive
30 | CC1(C)COCN1S(=O)(=O)c1ccc(C(=O)Nc2nnc(-c3ccc(Cl)s3)o2)cc1 | inactive
31 | O=[N+]([O-])c1ccc(C[n+]2cccc3ccc4cccnc4c32)cc1 | inactive
32 | CC(=O)Nc1ccc(CNc2nc3cc(-c4ccccc4C)sc3c(=O)n2C)cc1 | inactive
33 | CC(=O)c1cccc(-c2csc3ncnc(Sc4nnnn4C)c23)c1 | 11.2 µM (active)
34 | O=c1[nH]c(CN2CCN(c3ncccn3)CC2)nc2c(Br)cc(Br)cc12 | inactive
35 | CN(C)C(=O)c1cccc(-c2cnc3c(NC=O)cc(-c4ccc(F)cc4)cn23)c1 | inactive
36 | O=C(c1ccco1)N1CCN(c2ccnc3cc(Cl)ccc23)CC1 | inactive
37 | CCOC(=O)C1=CCN(S(=O)(=O)c2ccc(C)cc2)C1c1cccc(Cl)c1 (configuration not stated) | inactive
38 | COc1ccc(N2C3=C(CC4=C2CC(C)(C)CC4=O)C(=O)CC(C)(C)C3)cc1 | inactive
39 | CCOC(=O)COc1ccc(Br)cc1/C=C/c1[nH]c(=O)[nH]c(=O)c1[N+](=O)[O-] | inactive
40 | Cc1ccc(S(=O)(=O)Nc2cc(Cl)c(O)c3ncccc23)cc1 | 10 µM (active)
41 | Fc1ccc2[nH]c3c(NCc4ccccc4)ncnc3c2c1 | inactive
42 | Cn1cc(SCC(=O)Nc2nc3ccccc3s2)c2ccccc21 | inactive
43 | CN(CCc1ccccc1)c1cc2c(c3c1ccn3C)C1CCC2O1 (configuration not stated) | inactive
44 | CCC(C)(C)c1ccc(Oc2ccc(N)cc2)cc1 | inactive
45 | Cc1cc(Cl)ccc1OCCCC(=O)NNC(=O)c1ccccc1O | inactive
46 | CN(C)S(=O)(=O)c1cccc(N2C(=O)CC3(CCCCC3)CC2=O)c1 | inactive

Row | Compound | Potency
47 | CCC(=O)OC1(C(C)=O)CCC2C3CCC4=CC(=O)CCC4(C)C3CCC21C (configuration not stated) | inactive
48 | CC[C@@H]1C(c2cccc(Cl)c2)=NN(c2ccc(Br)cc2)[C@H]1C(=O)N1CCOC1=O | inactive
49 | CCOC(=O)c1cnc(-n2nc(C)cc2C)nc1NC1CCCC1 | inactive
50 | CCOC(=O)Cn1cc(C(=O)c2ccco2)c2ccccc21 | inactive
51 | Cc1c(C(=O)NCc2ccc(C(F)(F)F)cc2)sc(=O)n1Cc1cccc(F)c1 | inactive
52 | O=C(CNC(=O)C1COc2ccccc2O1)N/N=C/c1ccc(O)cc1O (configuration not stated) | inactive
53 | O=[N+]([O-])c1ccc(/C=N/N=C/c2ccc([N+](=O)[O-])o2)o1 | 7.94 µM (active)
54 | c1ccc(CN=C(NCc2ccccc2)NCc2ccccc2)cc1 | 31.6 µM (active)
55 | CCCCCCc1cc2cc(C(=O)Nc3ccccc3)c(=O)oc2cc1O | inactive
56 | O=C(Nc1ccc2c(c1)CCC2)C1CCN(c2c3c(nc4ncnn24)CCC3)CC1 | inactive
57 | O=C(NNCc1ccccc1)c1ccccc1 | inactive
58 | Cc1ccc(C(=O)N(C)CC(=O)Nc2ccc(Cl)c(C(F)(F)F)c2)cc1S(=O)(=O)N1CCCCC1 | 25.1 µM (active)
59 | CC1(C)CC(N2CCN(Cc3ccccc3)CC2)=CC(=[N+]2CCCCC2)C1 | inactive
60 | Nc1nc(NCCCN2CCOCC2)nc(Nc2cccc(Cl)c2)c1[N+](=O)[O-] | inactive
61 | O=C(Nc1cccc(Cl)c1)c1ccc2c(c1)SC1=NS(=O)(=O)CCN12 | inactive
62 | COc1ccc(C2CC(c3ccccc3C(F)(F)F)=NN2c2ccc(S(N)(=O)=O)cc2)cc1 (configuration not stated) | inactive
63 | CN(C)c1ccc(C(=O)N/N=C/c2cc(Br)cc(Br)c2O)cc1 | inactive
64 | CSc1sc(-c2nnc(SCC(=O)Nc3ccc(Cl)cc3)n2C)c2c1C=CCC2 | inactive
65 | Cc1cc(C)c2c(CC(=O)Nc3ccc(Cl)cn3)coc2c1 | inactive
66 | CN(C)CCNc1ncnc2c1sc1nc(N3CCOCC3)c3c(c12)CC(C)(C)SC3 | 22.4 µM (active)
67 | COc1ccc(C(NC(C)=O)c2cc(Cl)c3cccnc3c2O)cc1 (configuration not stated) | 8.91 µM (active)
